PubChem BioAssay (NCATS)
Inconclusive results are not listed. Entries that show only a call come without a potency. Activity calls are given as the source filed them. Unless noted, the call rests on the fitted dose curve; in most records, active means well fitted curve in the direction sought with a large enough effect in the repeat runs; inconclusive means weak or mixed curves; inactive means no such curve, though single readings can be large; an effect the other way counts as inactive or inconclusive.

Legend:
[1] = molecular target: Cytochrome P450 2D6 (Homo sapiens) (UniProt P10635); assay: Cytochrome P450 family 2 subfamily D member 6 (CYP2D6) small molecule antagonists: luciferase biochemical (cell-free) qHTS assay (AID 1645840); further: nearly all actives have a fitted effect of over 55% in size; further: potency means the concentration at half of the fitted maximal effect
In short: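 P450-Glo luminescent screen: recombinant CYP2D6 enzyme–proluciferin substrate mix preincubated with compound 10 min at room temperature, then NADPH regeneration added for 1 h at room temperature. Detection reagent added for 20 min; luciferin light read as relative luminescence units.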

[2] = A High-Content qHTS Against Drug Library for the Identification of Small Molecules that Inhibit DYT1 Early Onset Primary Dystonia-Associated Cell Pathology (AID 1645839; calls by dose curve; further: series mostly up to about 46 µM)
In short: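 In this high-content image screen, delE TorsinA mislocalization in inducible Flp-In 293 cells is scored as %pathology, with cell count serving as the counterscreen. Compound exposure lasts 48 h under tetracycline induction in reduced-serum medium.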

[3] = molecular target: Cytochrome P450 2C9 (Homo sapiens) (UniProt P11712); assay: Cytochrome P450 family 2 subfamily C member 9 (CYP2C9) small molecule antagonists: luciferase biochemical (cell-free) qHTS assay (AID 1645842); further: series mostly up to about 57 µM; nearly all actives have a fitted effect of over 55% in size
In short: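 Luminescence, after 20 min with luciferin detection reagent, reflected CYP2C9 turnover during a 1 h NADPH-driven reaction at 37C. Enzyme-substrate mix contained 0.4% bovine serum albumin and was preincubated with compound 10 min at room temperature.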

[4] = Primary qHTS for inhibitors of nuclear receptor binding SET domain protein 2 (NSD2) in an isogenic RCH-ACV NSD2 p.E1099K mutant (9B) (AID 1645876; active means well fitted curve in the direction sought with a large enough effect; an effect the other way counts as inactive or inconclusive; further: nearly all actives have a fitted effect of over 70% in size)

Cytochrome P450 2C9 (Homo sapiens), sequence (P11712 whole entry, looked up): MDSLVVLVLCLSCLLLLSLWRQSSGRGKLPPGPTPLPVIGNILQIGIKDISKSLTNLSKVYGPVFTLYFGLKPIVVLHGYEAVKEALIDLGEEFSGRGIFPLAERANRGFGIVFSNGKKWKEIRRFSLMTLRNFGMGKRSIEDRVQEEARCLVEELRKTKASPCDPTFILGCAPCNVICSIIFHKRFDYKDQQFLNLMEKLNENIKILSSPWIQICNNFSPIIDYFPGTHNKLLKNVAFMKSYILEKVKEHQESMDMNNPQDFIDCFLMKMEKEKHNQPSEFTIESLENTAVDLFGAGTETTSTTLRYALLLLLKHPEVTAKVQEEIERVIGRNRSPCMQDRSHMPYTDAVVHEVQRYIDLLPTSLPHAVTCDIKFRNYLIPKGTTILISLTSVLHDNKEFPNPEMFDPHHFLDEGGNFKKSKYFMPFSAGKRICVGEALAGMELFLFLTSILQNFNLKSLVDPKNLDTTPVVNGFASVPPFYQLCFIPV
Cytochrome P450 2D6 (Homo sapiens), sequence (P10635 whole entry, looked up): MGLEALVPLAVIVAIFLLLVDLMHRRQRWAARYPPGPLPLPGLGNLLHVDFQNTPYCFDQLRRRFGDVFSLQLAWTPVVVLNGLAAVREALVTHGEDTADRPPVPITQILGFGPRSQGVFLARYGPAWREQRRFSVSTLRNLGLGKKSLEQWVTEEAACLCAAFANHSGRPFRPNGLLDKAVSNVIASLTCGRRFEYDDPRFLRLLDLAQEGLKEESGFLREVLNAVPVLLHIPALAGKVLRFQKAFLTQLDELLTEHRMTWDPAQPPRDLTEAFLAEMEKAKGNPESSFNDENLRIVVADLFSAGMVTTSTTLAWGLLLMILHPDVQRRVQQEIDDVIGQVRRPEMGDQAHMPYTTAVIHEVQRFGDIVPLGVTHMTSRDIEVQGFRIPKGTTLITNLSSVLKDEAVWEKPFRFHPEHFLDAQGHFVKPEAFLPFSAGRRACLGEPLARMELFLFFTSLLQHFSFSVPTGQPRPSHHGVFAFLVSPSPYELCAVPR

SMILES	Potency [1]	Potency [2]	Potency [3]	Potency [4]
CO[C@H]1C=CO[C@@]2(C)Oc3c(C)c(O)c4c(O)c(c(/C=N/N5CCN(C)CC5)c(O)c4c3C2=O)NC(=O)/C(C)=C\C=C[C@H](C)[C@H](O)[C@@H](C)[C@@H](O)[C@@H](C)[C@H](OC(C)=O)[C@@H]1C	inactive			
CCc1nn(CCCN2CCN(c3cccc(Cl)c3)CC2)c(=O)n1CCOc1ccccc1	977 nM (active)			
O=C(Nc1ccccc1)OCC(CN1CCCCC1)OC(=O)Nc1ccccc1 (centres undefined)	155 nM (active)			
CCCCc1cc2ccccc2c(OCCN(C)C)n1	2190 nM (active)			
CC1CCc2c(N3CCC(O)CC3)c(F)cc3c(=O)c(C(=O)O)cn1c23 (centres undefined)	inactive	inactive	inactive	inactive
Cc1cc(C)cc(OCC2CNC(=O)O2)c1 (centres undefined)		inactive	inactive	inactive
CC(C(=O)O)c1cccc(Oc2ccccc2)c1 (centres undefined)	inactive	inactive		inactive
Oc1ccccc1C=NCc1ccccc1		inactive	inactive	inactive
CCCN(CCC)S(=O)(=O)c1ccc(C(=O)O)cc1	inactive	inactive	inactive	inactive
CCOC(=O)[C@@](C)(N)Cc1ccc(O)c(O)c1		inactive	inactive	
COc1cc(NS(=O)(=O)c2ccc(N)cc2)ncn1		inactive	inactive	
C[C@@H](O)[C@H]1C(=O)N2C(C(=O)O)=C([C@H]3CCCO3)S[C@H]12		inactive	inactive	inactive
Cc1ccc(S(=O)(=O)NC(=O)NC2CCCC2)cc1		inactive	inactive	inactive
CCC(Cc1c(I)cc(I)c(N)c1I)C(=O)O (centres undefined)	15500 nM (active)	inactive		inactive
